Drawing on PubChem BioAssay AID1671189 (National Center for Advancing Translational Sciences (NCATS), 2021), this text covers Potency for 72 compounds.

“And” between values parts separate entries of the source, which are not always exact repeats. Identical values can stand only once. Among all 1,100 compounds or so, about 70 (6%) were called active. A call without a number means that no potency is given here. Another 22% or so got no clear call; they are omitted. The call rests on the fitted dose curve; in most records, active means well fitted curve in the direction sought with a large enough effect; inconclusive means small, poorly fitted or top-dose-only effect, or another doubt; inactive means no such curve, though single readings can be large or run the other way. Only a selection was taken, and actives are over-represented in it overall.
Potency means the concentration at half of the fitted maximal effect.

The target of this assay is Polyunsaturated fatty acid lipoxygenase ALOX12 (Homo sapiens) (UniProt P18054). The assay can be described thus: Confirmatory qHTS assay for inhibitors of human arachidonate 12S-lipoxygenase (ALOX12): Round 2. The following applies: purified human 12-LOX, xylenol orange absorbance; series mostly up to 125 µM. In short, it runs like this: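 Activity was measured as hydroperoxide formation via ferrous/xylenol orange, taking the 573 nm to 405 nm absorbance ratio. Reaction: 40 uM arachidonic acid, 30 min at room temperature, after 15 min compound preincubation with 150 nM enzyme, pH 7.0 Hepes buffer.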
Chain of Polyunsaturated fatty acid lipoxygenase ALOX12 (Homo sapiens) (P18054 whole entry, looked up): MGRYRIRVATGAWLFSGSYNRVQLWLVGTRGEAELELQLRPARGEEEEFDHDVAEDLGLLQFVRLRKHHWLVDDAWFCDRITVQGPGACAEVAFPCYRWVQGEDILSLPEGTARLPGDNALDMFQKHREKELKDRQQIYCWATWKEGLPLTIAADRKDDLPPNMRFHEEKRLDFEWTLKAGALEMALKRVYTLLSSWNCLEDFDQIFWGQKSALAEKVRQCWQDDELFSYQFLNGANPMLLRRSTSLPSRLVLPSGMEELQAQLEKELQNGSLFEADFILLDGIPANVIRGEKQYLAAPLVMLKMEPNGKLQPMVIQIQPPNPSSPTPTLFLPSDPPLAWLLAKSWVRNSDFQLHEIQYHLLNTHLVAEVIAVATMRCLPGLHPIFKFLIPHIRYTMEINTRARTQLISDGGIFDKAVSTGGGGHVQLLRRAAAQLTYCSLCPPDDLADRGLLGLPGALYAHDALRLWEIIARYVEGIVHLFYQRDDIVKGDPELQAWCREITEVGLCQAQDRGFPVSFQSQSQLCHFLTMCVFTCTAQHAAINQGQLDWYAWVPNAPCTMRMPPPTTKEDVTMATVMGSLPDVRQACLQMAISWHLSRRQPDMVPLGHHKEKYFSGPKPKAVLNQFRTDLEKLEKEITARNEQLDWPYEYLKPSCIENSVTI
Background: Quantitative high-throughput screening tests each substance at several concentrations.
`CC(=O)N1CCn2cc(C(=O)N3CCOCC3)nc2C1`: the Potency entry is “inactive”.
Next, `COc1cccc(N2C(=O)NC(=NC3CCCCC3)C23CCCN(C(=O)c2ccccc2)C3)c1` (configuration not stated): “inactive”.
As for `CN(C)CCCC(=O)N1Cc2ccccc2CC2(CCCCN2CC2CCNCC2)C1` (configuration not stated), the Potency entry is “inactive”.
Turning to `COc1ccc(CNc2ncnc3c2CN(C2CCNCC2)C(=O)CN3C)cc1`, the Potency result was “inactive”.
Next, `NCc1ccccc1-c1ccc(O)cc1`: “inactive”; `COc1ccc(-c2nc(C3CC3)nc3c2CCN(C(=O)c2ccc(C(F)(F)F)cc2)CC3)cc1`: “inactive”.
Consider `CSc1ccc(-c2ccc(C=O)cc2)cc1`, for which the Potency result was “inactive”.
As for `O=S(=O)(Nc1ncc(CN2CC[C@H]3CNC[C@H]32)cn1)c1ccccc1`, the Potency entry is “inactive”.
With `Clc1ccc(NCCN2CCCC2)cc1`, the Potency was 90.2 µM (active).
On to `CNc1nnc(-c2cccc3ccccc23)s1`, for which the Potency entry is “inactive”.
Consider `Cc1cc(C)c(CN2CCC3(Cc4ccccc4CNC3=O)C2)c(C)c1` (configuration not stated), for which the Potency was 0.879 µM (active).
With `Cc1ccc(CCN2CCCCC23Cc2ccccc2CN(C(=O)CCCC(=O)O)C3)cc1` (configuration not stated), the Potency entry was “inactive”.
Take `COc1cccc(-c2ccc(CN)cc2)c1`: the Potency result is “inactive”.
Regarding `N#Cc1cc2nc(O)c(O)nc2cc1[N+](=O)[O-]`, the Potency result was “inactive”.
As for `O=C(N1CCCCC1)N1CCCC(c2nnc3n2CCNC3)C1` (configuration not stated), the Potency result is “inactive”.
Consider `O=C1NCc2ccccc2CC12CCN(Cc1ccc(Br)cc1)C2` (configuration not stated), for which the Potency is 17.5 µM (active).
Regarding `NC(Cc1ccccc1)C(=O)N1CCC2(CC1)CN(C(=O)c1ccc(Cl)cc1)CCO2` (configuration not stated), the Potency result was “inactive”.
For `CC(=O)NC(C)c1cc(Cl)c2cccnc2c1O` (configuration not stated), the Potency is 6.85 µM (active).
As for `COc1ccc(N2CC3CCC(C2)N3C(=O)c2ccc3c(c2)OCO3)cc1`, the Potency entry was “inactive”.
On to `O=C1NCc2ccccc2CC12CCN(Cc1cc(O)cc(O)c1)C2` (configuration not stated), for which the Potency result is “inactive”.
Take `CN1CC(=O)N(C2CCCNCC2)Cc2c(NCC3CC3)ncnc21` (configuration not stated): the Potency entry was “inactive”.
As to `CC(C)C[C@@H](N)C(=O)O`, the Potency result is “inactive”.
Regarding `Cn1nc(C2CCCNC2)c2c(C(=O)NCC(F)(F)F)cc(C3CC3)nc21` (configuration not stated), the Potency result was “inactive”.
Next, `COc1cccc(N2C(=O)NC(=NC3CCCC3)C23CCCN(CC2CC2)C3)c1` (configuration not stated): “inactive”.
As to `O=c1n(-c2cccc(Cl)c2)nc2n1CCN([S+](=O)([O-])c1cccs1)C2`, the Potency entry was “inactive”.
Turning to `O=C1NC(=NC2CCCC2)C2(CCN(CC3CC3)C2)N1c1cccnc1` (configuration not stated), the Potency result is “inactive”.
Consider `COC(=O)[C@H](c1ccccc1Cl)N1CCc2sccc2C1`, for which the Potency entry is “inactive”.
Take `CC(=O)N1CCC(C(=O)N2CCC3(CC2)NC(=O)N(c2cccc(Cl)c2)N3)CC1`: the Potency was 12.6 µM (active).
For `O=C(c1ccccc1)N1CCn2c(nnc2C2CCNCC2)C1`, the Potency result was “inactive”.
On to `CCOC(=O)N1CCC(NC)CC1`, for which the Potency result is “inactive”.
With `COc1cccc(CNc2ncnc3c2CN(C2CCCNCC2)C(=O)CN3C)c1` (configuration not stated), the Potency result was “inactive”.
With `OCC1CN(c2ncccn2)CC12CCN(Cc1cccc3[nH]ccc13)CC2` (configuration not stated), the Potency entry is “inactive”.
As to `O=C1NCc2ccccc2CC12CCN(Cc1ccc(F)c(Cl)c1)CC2`, the Potency result was “inactive”.
As for `C[S+](=O)([O-])N1Cc2ccccc2CC2(CCCCN2CC2CCNCC2)C1` (configuration not stated), the Potency result was “inactive”.
With `Cc1cccc(-c2cnc3n[nH]c(-c4ccc5c(c4)OCO5)c3n2)c1`, the Potency entry is “inactive”.
`CN1CC(=O)N(C2CCNCC2)Cc2c(NC3CCCCCC3)ncnc21`: the Potency entry was “inactive”.
Regarding `CN1CC(=O)N(C2CCCNCC2)Cc2c(NCc3cccs3)ncnc21` (configuration not stated), the Potency entry was “inactive”.
Next, `O=C(Nc1ccc(Oc2ccccc2)cc1)O[C@@H]1CO[C@H]2[C@@H]1OC[C@@H]2NS(=O)(=O)c1ccc(Cl)cc1`: 5.01 µM (active); `COc1ccc(CN2Cc3[nH]cnc3C[C@H]2C(=O)NCc2ccco2)cc1`: “inactive”; `CCC(=O)NC(c1cccs1)c1cc(Cl)c2cccnc2c1O` (configuration not stated): 1.93 µM (active) and 4.85 µM (active) and 2.43 µM (active).
Next, `O=C(NC1CCCCC1)N1Cc2[nH]cnc2C[C@H]1c1nc(-c2cccc([N+](=O)[O-])c2)no1`: 6.31 µM (active).
For the compound `CCOC(=O)c1c(NC(=O)CSc2nnnn2-c2ccc(OC)cc2)sc(C)c1C`, the Potency entry is “inactive”.
Regarding `O=C1c2ccccc2CN1C1CCN(Cc2ccsc2)CC1`, the Potency entry is “inactive”.
`OC1(CN2CCN(c3nccs3)CC2)CCCNC1` (configuration not stated): the Potency result was “inactive”.
`Cc1ccc(CN2CCC3(CC2)Cc2ccccc2CNC3=O)cc1C`: the Potency result is “inactive”.
Consider `CNCc1ccccc1OC(F)(F)F`, for which the Potency entry was “inactive”.
Regarding `COCc1cc(C[C@@H]2CC[C@H](O)[C@@H](CNC(=O)NC(C)C)O2)no1`, the Potency result was “inactive”.
As for `COc1ccc(C(=O)N2CC(Oc3ccc4c(c3)OCO4)C2)cc1`, the Potency result was “inactive”.
As to `Cc1ccc(-c2cc(-c3ccc(C)o3)nc(N)c2C#N)cc1`, the Potency is 3.06 µM (active).
Consider `CCOc1cccc(CN2CCC3(Cc4ccccc4CNC3=O)C2)c1` (configuration not stated), for which the Potency result was “inactive”.
Consider `CC(=O)NCc1cc(Cl)c2cccnc2c1O`, for which the Potency was 1.93 µM (active).
Regarding `CNc1oc(C2CCCC2)nc1C#N`, the Potency result was “inactive”.
As for `COc1cccc(CC(=O)N2CC(CO)C3(CCNCC3)C2)c1` (configuration not stated), the Potency entry is “inactive”.
For the compound `CCOc1ccc(CN2CCC3(Cc4ccccc4CNC3=O)C2)cc1` (configuration not stated), the Potency result is “inactive”.
On to `Cc1ccc(NC(=O)N2Cc3[nH]cnc3C[C@H]2c2nc(-c3ccc4ccccc4c3)no2)cc1`, for which the Potency result was “inactive”.
For `CN1CC(=O)N(C2CCCNC2)Cc2c1ncnc2N1CCN(Cc2ccccc2)CC1` (configuration not stated), the Potency result is “inactive”.
As for `COc1ccc(-c2noc([C@@H]3Cc4nc[nH]c4CN3C(=O)NC3CCCCC3)n2)cc1`, the Potency was 10 µM (active).
In the case of `CC(=O)NC(c1cccs1)c1cc(Cl)c2cccnc2c1O` (configuration not stated), the Potency is 3.06 µM (active).
For the compound `COc1cccc(N2C(=O)NC(=NC3CCCCC3)C23CCCN([S+](=O)([O-])c2cccs2)C3)c1` (configuration not stated), the Potency result was “inactive”.
`CN1CC(=O)N(C2CCCNC2)Cc2c(NC3CCCCCC3)ncnc21` (configuration not stated): the Potency result was “inactive”.
`Cn1nc(C2CCCN2)c2c(C(=O)NCc3cccs3)cc(C3CC3)nc21` (configuration not stated): the Potency entry is “inactive”.
Next, `C[S+](=O)([O-])N1CC2(Cc3ccccc3NC2=O)C1`: “inactive”; `CC[C@@](N)(C(=O)O)c1ccc(C(=O)O)cc1`: “inactive”.
As for `O=C1NCc2ccccc2CC12CCN(Cc1ccc(Oc3ccccc3)cc1)C2` (configuration not stated), the Potency is 55.5 µM (active).
`O=C(CCC[C@H]1NC[C@@H]2CC1CN(Cc1ccccc1)C2)NCc1ccc(F)cc1`: the Potency result is “inactive”.
In the case of `O=Cc1ccccc1-c1ccc(O)cc1`, the Potency entry is “inactive”.
In the case of `COc1ccc(OC2CN(Cc3cccc4ccccc34)C2)cc1`, the Potency entry was “inactive”.
Next, `CN(C)CCCC(=O)N1Cc2ccccc2CC2(CCCCN2Cc2ccccc2)C1` (configuration not stated): “inactive”.
As for `O=C(NCC(F)(F)F)c1cc(C2CC2)nc2c1c(C1CCCN1)nn2-c1ccccc1` (configuration not stated), the Potency entry is “inactive”.
As for `CN1CC(=O)N(C2CNC2)Cc2c(NC3CC3)ncnc21`, the Potency result was “inactive”.
Regarding `O=C1NCc2ccccc2CC12CCN(Cc1ccc(Cl)cc1)C2` (configuration not stated), the Potency was 27.5 µM (active).
`O=C(c1cc(C2CC2)nc2onc(C3CCCN3)c12)N1CCC(F)CC1` (configuration not stated): the Potency result is “inactive”.
